According to PubChem BioAssay AID651843 (National Center for Advancing Translational Sciences (NCATS), 2012):
Some of the results follow. Inconclusive results are not listed. Unmarked numbers belong to inactive results. The call rests on the fitted dose curve; in most records, active means well fitted inhibition curve with a large enough effect; inconclusive means small, poorly fitted or top-dose-only effect; inactive means no such curve, though single readings can be large or run the other way.

Assay: qHTS Assay for Inhibitors of MBNL1-poly(CUG) RNA binding: Counterscreen HTRF assay
Details: His-Menin/biotin-MLL peptide TR-FRET counterscreen; series mostly up to 57.6 µM; activity, negative = inhibition: at the top concentration
Source text: NIH Chemical Genomics Center [NCGC] NIH Molecular Libraries Probe Production Centers Network [MLPCN] MLPCN Grant: R03 MH087421-01 Assay Submitter (PI): Charles Thornton NCGC Assay Overview: Expanded CTG repeats in the 3' untranslated region of the DM protein kinase (DMPK) gene causes type I myotonic dystrophy (DM1). DM1 is a multi-systemic disease with a prevalence of 1/7000. Clinical features include myotonia, progressive muscle weakness and wasting, cardiac arrhythmia, insulin resistance, hypersomnolence, cataracts, and other symptoms. The pathogenic effect of expanded CTG repeats stems from deleterious effects of the mutant transcript. CUGexp mRNA accumulates in nuclear foci and sequesters proteins of the muscleblind family, of which MBNL1 is the most common family member in skeletal muscles. […] This brings the terbium label within close proximity to XL665 to allow time-resolved fluorescence resonance energy transfer (TR-FRET). […]
This assay uses a ratiometric measurement of TR-FRET binding assay with His-Menin and Biotin-MLL peptide. […] (3) Add 1 ul of 0.22 ng/ul terbium labeled anti-His antibody (0.055 ng/ul final concentration) (4) Add 1 ul of 20 nM streptavidin-XL665 (5 nM final concentration) (5) Incubate 60 min at room temperature (6) Detect the assay plate in a EnVision plate reader (PerkinElmer) with Ex=340 nm, Em1=665 nm and Em2=545 nm.

SMILES | activity, negative = inhibition [%]
NCCC[C@H](N)CC(=O)N[C@H]1CNC(=O)[C@H]([C@H]2C[C@H](O)NC(N)=N2)NC(=O)/C(=C/NC(N)=O)NC(=O)[C@H](CO)NC(=O)[C@H](CO)NC1=O | -2.75
CCOC(=O)c1c(C)[nH]c2c1-c1ccccc1C(=O)C2=O | 4.75
